In PubChem BioAssay AID488969 (Vanderbilt High Throughput Screening Facility, 2010):
Whole data set: some 110,000 compounds, median “z-score” near -0.1, cut for the highest 2% near 2. The sample as a whole holds a higher share of the highest values than the screen did. Active and inactive are the calls of the source.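 How the source made its calls: active means z-score in the third read window above 3 or below -3; inactive means the rest.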

target: Metabotropic glutamate receptor 8 (Rattus norvegicus) (UniProt P70579); assay: rat mGluR8 modulators via GIRK flux, primary screen, cell-based, thallium flux, HTS (AID 488969); conditions: HEK293 rat mGluR8, GIRK (G protein-gated inwardly rectifying potassium channel) thallium flux, FluoZin2; at 10 µM; stronger effect = higher value; submaximal glutamate (EC20) added with thallium
Sequence (P70579 whole entry, looked up): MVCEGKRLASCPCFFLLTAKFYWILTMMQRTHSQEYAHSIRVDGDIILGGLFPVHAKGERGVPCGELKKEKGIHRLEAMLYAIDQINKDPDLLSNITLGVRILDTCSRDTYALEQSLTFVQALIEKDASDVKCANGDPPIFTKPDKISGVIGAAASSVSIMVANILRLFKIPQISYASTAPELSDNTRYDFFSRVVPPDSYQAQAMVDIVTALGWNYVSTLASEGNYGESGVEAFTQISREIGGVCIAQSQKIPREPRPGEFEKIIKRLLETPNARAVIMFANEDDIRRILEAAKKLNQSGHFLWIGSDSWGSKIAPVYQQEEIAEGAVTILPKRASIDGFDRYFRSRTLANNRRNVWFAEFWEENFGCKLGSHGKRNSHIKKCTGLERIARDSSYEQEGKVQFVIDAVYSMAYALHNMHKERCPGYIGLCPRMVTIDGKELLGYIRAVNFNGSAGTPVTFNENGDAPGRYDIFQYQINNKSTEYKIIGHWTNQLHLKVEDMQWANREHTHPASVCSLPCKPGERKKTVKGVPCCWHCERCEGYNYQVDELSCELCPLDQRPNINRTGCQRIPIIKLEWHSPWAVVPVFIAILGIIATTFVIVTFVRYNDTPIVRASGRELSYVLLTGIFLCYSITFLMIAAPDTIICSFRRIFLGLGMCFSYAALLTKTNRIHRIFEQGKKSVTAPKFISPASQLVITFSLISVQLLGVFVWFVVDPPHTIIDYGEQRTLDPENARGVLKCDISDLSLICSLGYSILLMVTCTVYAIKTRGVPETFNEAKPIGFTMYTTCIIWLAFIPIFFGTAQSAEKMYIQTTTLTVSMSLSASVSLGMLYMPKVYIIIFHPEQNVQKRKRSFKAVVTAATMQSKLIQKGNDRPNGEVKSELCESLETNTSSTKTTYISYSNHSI

First: O=C(COC(=O)c1cccc([N+](=O)[O-])c1)c1ccc(OCc2ccccc2)cc1
Second: Cc1cccc(C(=O)Nc2ccccc2C(=O)OCC(=O)Nc2ccc(C#N)cc2)c1
The z-score of the first is lower: -0.231 for the first, 2.11 for the second.

Compared with `O=C(O)CCCCCNc1nc(=S)[nH]c2ccccc12`, `O=C(CCCCCNc1nc(=S)[nH]c2ccccc12)NCCc1ccccc1` is higher in z-score: 0.209 for the first, 0.302 for the second.

First: O=C(CCCSc1nc2ccccc2[nH]1)NCc1ccc(Cl)cc1
Second: O=C(Cc1c[nH]c2ccccc12)NCc1ccc(Cl)cc1
The z-score of the first is lower: -0.328 for the first, 0.348 for the second.

First: O=C(O)Cc1csc(Nc2cccc(Cl)c2)n1
Second: COC(=O)Cc1csc(Nc2ccccc2Cl)n1
The z-score of the first is higher: 0.819 for the first, 0.0565 for the second.

First: COc1ccc(CNC(=O)Cc2c(C(=O)O)[nH]c3ccccc23)cc1
Second: COc1ccc(CNC(=O)COC(=O)[C@H](Cc2c[nH]c3ccccc23)NC(=O)c2cccs2)cc1
The z-score of the first is lower: -0.136 for the first, 0.0349 for the second.

Compared with `Cc1cccc(OCC(=O)Nc2ccc(N3CCN(C(=O)c4ccccc4)CC3)cc2)c1`, `Cc1ccc(NC(=O)COC(=O)c2ccccc2Nc2ccccc2)cc1` is lower in z-score: -0.0735 for the first, -0.179 for the second.

First: Cc1ccc(S(=O)(=O)N2CCOCC2)c2nsnc12
Second: Cc1c(C(=O)NCc2cccnc2)oc2ccc(S(=O)(=O)N3CCCCC3)cc12
The z-score of the first is lower: -0.358 for the first, 1.3 for the second.

Going from `CCN1CCN(C(CNC(=O)c2ccc3c(c2)OCO3)c2cccnc2)CC1` (centres undefined) to `Cc1cccc(-c2nc(CSCC(=O)N3CCN(c4ccccn4)CC3)c(C)o2)c1`, the z-score falls from -0.319 to -1.37.

Going from `COc1cc2c(cc1OC)CN(C(=O)C(C)(C)C)CC2` to `COc1ccc(S(=O)(=O)N2CCN(C(=O)c3ccco3)CC2)cc1OC`, the z-score falls from -0.104 to -0.51.

First: CN(C1CCCCC1)S(=O)(=O)c1ccc(S(=O)(=O)N2CCN(CCC#N)CC2)cc1
Second: O=C(CSc1n[nH]c(-c2ccc(S(=O)(=O)N3CCCCC3)cc2)n1)Nc1nccs1
The z-score of the first is lower: 0.242 for the first, 0.951 for the second.

First: CCS(=O)CCSC(=N)N (centres undefined)
Second: CCC1CCCCN1C(=O)CSc1nnc(-c2cccs2)o1 (centres undefined)
The z-score of the first is lower: -0.0992 for the first, 0.801 for the second.

Going from `Cc1ccc(NC(=S)Nc2nc(CC(=O)Nc3ccccc3)cs2)cc1` to `O=C(Cc1csc(-c2ccccc2)n1)NCc1ccc(F)cc1`, the z-score falls from 0.0541 to -0.252.

First: COc1ccc(-n2nc3ccccc3n2)cc1
Second: COc1ccc(CC(=O)Nc2cccc(-c3csc(C)n3)c2)cc1
The z-score of the first is lower: 0.249 for the first, 1.88 for the second.

First: O=C(NCc1ccncc1)C1CCCN(S(=O)(=O)Cc2ccccc2)C1 (centres undefined)
Second: Cc1c(C(=O)NCc2ccccc2)oc2ccc(S(=O)(=O)N3CCC4(CC3)OCCO4)cc12
The z-score of the first is higher: -0.193 for the first, -0.293 for the second.

Going from `CCC1CCCCN1C(=O)CSc1nnc(-c2ccc(Cl)cc2)o1` (centres undefined) to `O=C(CN1CCC(n2nnc3cc(F)ccc32)CC1)N1CCc2ccccc2C1`, the z-score falls from -0.41 to -0.899.

Compared with `CCC(NC(=O)Cn1cnc2c(=O)n(C)c(=O)n(C)c21)c1ccccc1` (centres undefined), `Cn1c(=O)[nH]c(=O)c2c1nc(NCCCO)n2CCCc1ccccc1` is lower in z-score: 0.0869 for the first, 0.0396 for the second.

First: COc1ccc(C2C(C(=O)c3ccco3)=C(O)C(=O)N2CCOCCO)cc1OC (centres undefined)
Second: CCC(c1nnnn1Cc1ccccc1)N(Cc1ccco1)Cc1cc2cc(OC)ccc2[nH]c1=O (centres undefined)
The z-score of the first is higher: -0.0423 for the first, -0.0441 for the second.

Going from `O=C(NOC(=O)c1ccccc1Cl)c1cccs1` to `O=C(Oc1ccc(Br)cc1C(=S)N1CCCC1)c1ccccc1Cl`, the z-score rises from -0.383 to -0.0754.

First: COC(=O)NNC(=O)c1ccc(C)cc1
Second: CCc1ccc(NC(=O)c2cc(C)on2)cc1
The z-score of the first is higher: 0.0536 for the first, -0.546 for the second.

Going from `CCCOc1ccc(C(=O)Nc2cc(-c3nn4c(C)nnc4s3)ccc2C)cc1` to `Cc1cc(C)c2nc(NC(=O)c3ccc(OCC4CCCO4)cc3)sc2c1` (centres undefined), the z-score falls from -0.185 to -0.201.

Going from `CN(Cc1ccccc1)c1ccc(N2C(=O)CCCC2=O)cc1[N+](=O)[O-]` to `COc1cc(/C=N/NC(=O)C(Cc2c[nH]c3ccccc23)NC(=O)OCc2ccccc2)cc([N+](=O)[O-])c1O` (centres undefined), the z-score falls from -0.202 to -0.505.

First: O=C(O)CCCC(=O)NCCc1ccncc1
Second: Cc1ccc(N(C(=O)c2csnn2)C(C(=O)NC(C)(C)C)c2ccncc2)cc1 (centres undefined)
The z-score of the first is higher: 0.0989 for the first, -0.134 for the second.

First: COc1ccc(/C=N/NC(=O)C(=O)/C=C2\NC3(CCCC3)Cc3ccccc32)cc1
Second: CC(=O)c1ccccc1NC(=O)COC(=O)c1ccccc1NC(=O)c1ccccc1
The z-score of the first is lower: 0.0973 for the first, 0.161 for the second.

Going from `Cc1cccc(N(C(=O)c2csnn2)C(C(=O)NC(C)(C)C)c2ccncc2)c1` (centres undefined) to `CCC(c1nnnn1CCOC)N(Cc1ccc(C)cc1)Cc1cc2cc(OC)ccc2[nH]c1=O` (centres undefined), the z-score rises from -0.134 to 0.378.

Going from `CC(C)COC(=O)c1cc(=O)[nH]c2ccccc12` to `O=C1Nc2ccccc2SC(c2ccccc2)C1O` (centres undefined), the z-score falls from 1.23 to -0.0924.

Going from `CCc1ccc2nc(NC(=O)CSCc3c(C)noc3C)sc2c1` to `Cc1cc(C)c2nc(NC(=O)C3CCCO3)sc2c1` (centres undefined), the z-score rises from -0.0333 to 0.217.

Going from `CCOC(=O)N1CCN(Cc2nc(N)nc(Nc3ccc(OCC)cc3)n2)CC1` to `CC(C)NS(=O)(=O)c1ccc(NC(=O)C2CC3C=CC2C3)cc1` (centres undefined), the z-score rises from -0.27 to -0.0807.

Compared with `CC(=O)OC1COC(n2ccc3cc([N+](=O)[O-])ccc32)C(OC(C)=O)C1OC(C)=O` (centres undefined), `Cn1c(=O)[nH]c(=O)c2c1nc(NCc1ccccc1)n2CCCc1ccccc1` is lower in z-score: 0.0746 for the first, -0.132 for the second.

Molecule `CC(=O)NC1(C(F)(F)F)C(=O)NC(C)=C1C#N` (centres undefined) has a z-score of -1.29.

`O=C(Cc1csc(Nc2nc(=S)[nH]c3ccccc23)n1)NCc1ccc(Cl)cc1` was tested, and the z-score was 7.05 (active).
With `O=C(Cc1csc(Nc2nc(=S)[nH]c3ccccc23)n1)NCc1cccc(Cl)c1` the z-score was 6.85 (active).
For `O=C(Cc1csc(Nc2nc(=S)[nH]c3ccccc23)n1)NCc1ccccc1Cl`, the z-score was 3.83 (active).
`COc1ccc(CNC(=O)Cc2csc(Nc3nc(=S)[nH]c4ccccc34)n2)cc1` was tested, and the z-score was 8.83 (active).
For `Cc1ccc(CNC(=O)Cc2csc(Nc3nc(=S)[nH]c4ccccc34)n2)cc1`, the z-score was 10.7 (active).
`CCC1CCCCN1C(=O)CSc1nnc(-c2ccco2)o1` (centres undefined) was tested, and the z-score was 11.1 (active).
For `Cc1c(C(=O)NCc2cccnc2)oc2ccc(S(=O)(=O)N3CCC4(CC3)OCCO4)cc12`, the z-score was 5.95 (active).
In the case of `CC(C)(C)NC(=O)C(c1ccncc1)N(C(=O)c1csnn1)c1ccccc1` (centres undefined), the z-score is reported as 6.21 (active).
In the case of `CCc1ccc2nc(NC(=O)c3cc(C)on3)sc2c1`, the z-score is reported as 10.1 (active).
With `Cc1cc(C)c2nc(NC(=O)c3cc(C)on3)sc2c1` the z-score was 12 (active).
For `CN(C)CCNc1nc2c(c(=O)[nH]c(=O)n2C)n1CCCc1ccccc1`, the z-score was 3.35 (active).
For `CCC(c1nnnn1Cc1ccc(OC)cc1)N(CCCO)Cc1cc2cc3c(cc2[nH]c1=O)OCO3` (centres undefined), the z-score was 5.57 (active).
